# Data from PubChem BioAssay (NCATS).
# Results filed as inconclusive are left out. Values without a mark were called inactive. Active and inactive are the calls of the source. Calls follow the shape of the full dose curve; tested in HEK293 reporter line.
# Assay: qHTS for Inhibitors of the Functional Ribonucleoprotein Complex (vRNP) of Lassa (LASV) Arenavirus: LASV Primary Screen - GLuc reporter signal (AID 1347082); also: nearly all actives have a fitted effect of over 60% in size
# Conditions: LASV minigenome vRNP, Gaussia luciferase reporter; series mostly up to 57.5 µM; activity change, negative = inhibition: at the top concentration
# % is scaled to controls: 0 for no effect and ±100 for the full control effect.
Structure (SMILES),"activity change, negative = inhibition [%]",Potency
COc1ccc(C(=O)NCc2ccc(OCCN(C)C)cc2)cc1OC,-16.6,
CC(=O)Nc1ccc(OC(=O)c2ccccc2OC(C)=O)cc1,4.37,
Cc1ccccc1OCC(O)CO (centres undefined),6.8,
C[C@H]1C[C@@H]2[C@H]([C@@H](O)C[C@@]3(C)[C@H]2CC[C@]3(O)C(=O)CO)[C@@]2(C)C=CC(=O)C=C12,33.7,
CN1[C@@H]2CCC[C@@H]1CC(NC(=O)c1nn(C)c3ccccc13)C2 (some centres undefined),2.05,
CCOCCn1c(C2CCN(CCc3ccc(C(C)(C)C(=O)O)cc3)CC2)nc2ccccc21,-11.1,
CO/N=C(/C(=O)N[C@@H]1C(=O)N2C(C(=O)OCOC(=O)C(C)(C)C)=C(C)CS[C@H]12)c1csc(N)n1,-2.06,
Cc1cc(CC(=O)O)c(C)n1-c1ccc(Cl)cc1,0.948,
NCCCC[C@H](N[C@@H](CCc1ccccc1)C(=O)O)C(=O)N1CCC[C@H]1C(=O)O,-13.4,
N#CSCC(=O)O,-13.4,
CC(CCc1ccc2c(c1)OCO2)NN (centres undefined),1.29,
O=C(O)Cc1ccc(OCCNC[C@H](O)c2ccccc2)cc1,-34.8,
OCCOCCN1CCN(C2=Nc3ccccc3Sc3ccccc32)CC1,-15.8,
CC(=O)OC(C)OC(=O)C(C)c1ccc(-c2ccccc2)c(F)c1 (centres undefined),-1.39,
Cc1cc(CCCOc2c(C)cc(-c3noc(C(F)(F)F)n3)cc2C)on1,3.31,
CC(C)CN(C[C@@H](O)[C@H](Cc1ccccc1)NC(=O)O[C@H]1CO[C@H]2OCC[C@H]21)S(=O)(=O)c1ccc(N)cc1,-29.3,
COc1cc(/C=C/C(N)=O)cc(OC)c1OC,-6.52,
NC(=O)c1cc[n+](CC2=C(C(=O)[O-])N3C(=O)[C@@H](NC(=O)Cc4cccs4)[C@H]3SC2)cc1,3.62,
O=C(OOC(=O)c1ccccc1)c1ccccc1,-0.712,
CNC(=O)c1ccccc1Sc1ccc2c(/C=C/c3ccccn3)n[nH]c2c1,-21,

Structure (SMILES),"activity change, negative = inhibition [%]",Potency
Cc1c(F)c(N2CCNC(C)C2)cc2c1c(=O)c(C(=O)O)cn2C1CC1 (centres undefined),-0.0498,
CC(C)(Oc1ccc(Cl)cc1)C(=O)O,-7.04,
NS(=O)(=O)c1cc2c(cc1Cl)NC(CC1CCCC1)NS2(=O)=O (centres undefined),7.09,
O=C(O)CN1C(=O)c2cccc3cccc(c23)C1=O,0.641,
O=C(O)[C@@H]1CSCN1,6.09,
COC(=O)[C@@H]1[C@H]2C[C@H]3c4[nH]c5ccccc5c4CCN3C[C@@H]2CC[C@@H]1O,,inactive
CN(C)CCc1c[nH]c2ccc(Cn3cncn3)cc12,-1.35,
CN(CC1(C)CCCO1)S(=O)(=O)c1ccc(Cl)c(S(N)(=O)=O)c1 (centres undefined),6.78,
NCCNCCNCCN,8.38,
CCOc1ncc(F)c(=O)[nH]1,-4.44,
N#Cc1ccc(C(c2ccc(C#N)cc2)n2cncn2)cc1,1.1,
Cc1cc(=O)[nH]c(=S)[nH]1,2.44,
CC1(COc2ccc(CC3SC(=O)NC3=O)cc2)CCCCC1 (centres undefined),-1.68,
COc1ccc2cccc(CCNC(C)=O)c2c1,9.03,
O=c1[nH]cnc2[nH]ncc12,,inactive
O=C(O)[C@@H](O)[C@H](O)[C@H](O)[C@@H](O)C(=O)O,-38.7,
CN1N=C(C(N)=O)CCC1=O,6.05,
CC1(C)O[C@@H]2C[C@H]3[C@@H]4CCC5=CC(=O)C=C[C@]5(C)[C@@]4(F)[C@@H](O)C[C@]3(C)[C@]2(C(=O)CO)O1,10.9,
CCCCCCCCCCCCCCCC(=O)OC(C)C,-3.33,
